Bioassay records as filed in PubChem.
NS3h inh CB: blocks HCV NS3 helicase binding to DNA; NS3h Cy5-dT15 DNA binding, fluorescence polarization; inhibition, % at 100 µM; actives 1.6% (n = 16,000);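 active means inhibition above the average over every tested compound plus 3 SD, cut at about 40% in these data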
Cy5 interf NS3h: counter-screen for HCV NS3 helicase inhibitors: fluorescence interference. fluorescence interference ratio at 100 µM. actives 6% (n = 16,000). Cy5-dT15 DNA with NS3h; actives lie on both sides; signal over control mean, under 1 quenches;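 active means compound fluorescence over control fluorescence at most 0.8, a quencher, or at least a set upper limit, an enhancer; inactive means ratio between 0.8 and the set upper limit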
NS3h confirm: hepatitis C NS3 helicase inhibition, confirmation; shares compounds with NS3h inh CB; NS3h binding to Cy5-dT15 DNA, fluorescence polarization; inhibition, % at 100 µM; actives 20% (n = 240);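 active means percent inhibition of 50% or more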
SSB FP counter: counter-screen for HCV NS3 helicase inhibitors: E. coli SSB binding. shares compounds with NS3h inh CB. E. coli SSB binding Cy5-dT15, fluorescence polarization. inhibition, % at 100 µM. actives 40% (n = 240);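 active means inhibition of at least 50%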;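 further: displacers lower Cy5 polarization so higher inhibition means more SSB displaced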
Target sequence (P0AGE0 whole entry, looked up): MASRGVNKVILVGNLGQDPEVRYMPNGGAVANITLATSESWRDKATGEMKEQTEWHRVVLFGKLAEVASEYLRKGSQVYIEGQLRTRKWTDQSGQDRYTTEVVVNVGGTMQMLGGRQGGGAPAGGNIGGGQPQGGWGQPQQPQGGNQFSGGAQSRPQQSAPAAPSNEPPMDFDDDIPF
Cy5 SSB interf: counter-screen for HCV NS3 helicase inhibitors: fluorescence interference; AID 720487; fluorescence interference ratio at 100 µM; actives 8% (n = 240); shares compounds with NS3h inh CB; Cy5-dT15/E. coli SSB fluorescence interference; actives lie on both sides;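 active means fluorescence interference ratio at or above 1.2, signal boosting, or at or below 0.8, signal quenching; inactive means ratio between 0.8 and 1.2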
Cy5 interf conf: Cy5 fluorescence interference, confirmation counter-screen | Cy5-dT15 DNA/NS3h fluorescence interference counterscreen | shares compounds with NS3h inh CB | AID 720489 | actives 44% (n = 240) | fluorescence interference ratio at 100 µM, hits read low;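 active means fluorescence interference ratio at or below 0.8 quencher or at or above a set limitenhancer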
Numbers stand for hits; n = inactive; x = not tested or not shown. Most compounds without a hit are left out; they make up all but 6.9% or so of the library.

SMILES	NS3h inh CB	Cy5 interf NS3h	NS3h confirm	SSB FP counter	Cy5 SSB interf	Cy5 interf conf
O=C1NC(=S)N(c2ccccc2)C(=O)/C1=C/c1ccco1	93.6	n	62.6	100.0	n	0.712
CC(=O)NC1(c2ccccc2)CC(C)N(C)CC1C (stereo unspecified)	n	n	x	x	x	x
Oc1ccc(Br)cc1CN1CCN(Cc2cccc(F)c2)CC1	n	n	x	x	x	x
Cc1[nH]c2cc(S(=O)(=O)O)c(Oc3ccccc3)cc2c1CCN	46.0	n	n	97.6	n	n
Cc1ccc(C(=O)Nc2ccc(N/C(N)=N\[N+](=O)[O-])cc2)cc1	n	n	x	x	x	x
COc1cc(C=C2C(=O)N(C)C(=O)N(C)C2=O)ccc1OCCOc1ccccc1	n	n	x	x	x	x
O=C(CF)NC(Nc1ccc(Br)cc1)C(Cl)(Cl)Cl (stereo unspecified)	n	n	x	x	x	x
Cc1cc(/C=C2\C(=O)NC(=O)N(c3cccc(Br)c3)C2=O)c(C)n1C	n	n	x	x	x	x
Cc1c(C=O)c2ccccc2n1Cc1ccc(Cl)cc1	n	n	x	x	x	x
O=[N+]([O-])c1ccc(N2CCOCC2)c(F)c1Br	n	n	x	x	x	x
O=C1NC(=S)N(c2ccccc2F)C(=O)C1=Cc1ccco1	106.1	0.649	113.4	123.1	0.766	n
O=C1c2ccccc2C(=O)N1Cc1nc2ccccc2c(=O)n1-c1ccncc1	n	n	x	x	x	x
O=C1NC(=O)N(c2ccc(Cl)cc2)C(=O)/C1=C/c1ccccc1	n	n	x	x	x	x
CC(C)OC(NC(=O)c1ccco1)C(Cl)(Cl)Cl (stereo unspecified)	n	n	x	x	x	x
O=C1NC(=O)N(c2ccc3c(c2)OCO3)C(=O)/C1=C/c1ccc(OCc2cccc(C(=O)O)c2)cc1	47.7	n	n	57.5	n	0.751
